Results published in PubChem BioAssay AID720518 (National Center for Advancing Translational Sciences (NCATS), 2013).
Records with an inconclusive call do not appear. Unmarked numbers belong to inactive results. Calls follow the shape of the full dose curve.

Assay: qHTS for Inhibitors of Cell Surface uPA Generation: Wild-type Protective Antigen (WT-PrAg) Counterscreen for Cherry-picked Compounds; also: 0% is about no effect
Conditions: cells, WT protective antigen toxicity counterscreen; series mostly up to 115 µM; activity (protection): at the top concentration
With `COc1cc(CN2CCNC(=O)C2CC(=O)NCCCC2CCCC2)cc(OC)c1` (configuration not stated) the “activity (protection)” value was -2%. With `CCOCc1nnc(NC(=O)C2CCN(C(=O)C3CC(=O)N(c4ccc(C)cc4)C3)CC2)s1` (configuration not stated) the “activity (protection)” value was -1.11%. In the case of `c1csc(CN2CCOCC2)c1`, the “activity (protection)” value is reported as 1.05%. With `CCN(CC)S(=O)(=O)c1ccc(C(=O)Nc2cccc(C)c2)cc1` the “activity (protection)” value was -2.04%. In the case of `Cc1ccc(NC(=O)c2ccc(=O)[nH]n2)cc1S(=O)(=O)Nc1ccccc1Cl`, the “activity (protection)” value is reported as 1.01%. In the case of `CCOc1ccc(OCC)c(NC(=O)c2ccc(CNc3c(N4CCCC4)c(=O)c3=O)cc2)c1`, the “activity (protection)” value is reported as -2.6%. In the case of `C[C@H]([C@H](O)c1ccccc1)N(C)C(=O)CN`, the “activity (protection)” value is reported as 1.02%. For `CN(C)C(=S)Nc1ccc(S(=O)(=O)N2CCCCC2)cc1`, the “activity (protection)” value was -0.577%. For `COc1ccc(C(=O)NC(C)c2cnn(-c3ccccn3)c2C)o1` (configuration not stated), the “activity (protection)” value was -0.938%. For `CCCN1CCN(CC(=O)Nc2nncs2)CC1`, the “activity (protection)” value was 2.48%. For `CC(=O)NC(=S)Nc1ccc([N+](=O)[O-])cc1C`, the “activity (protection)” value was 4.08%. In the case of `COc1ccc(-c2cc(-c3ccccc3)nc3ncnn23)cc1`, the “activity (protection)” value is reported as -1.59%. For `CCn1c(CNc2ccc(F)cc2)nnc1SCC(=O)Nc1ccccc1OC`, the “activity (protection)” value was -1.71%. For `CC1(C)S[C@@H]2[C@H](NC(=O)C(C(=O)O)c3ccccc3)C(=O)N2[C@H]1C(=O)O` (some centres not stated), the “activity (protection)” value was 1.43%. In the case of `COc1ccccc1NC(=O)COc1ccc(C(=O)NCc2ccccc2)cc1OC`, the “activity (protection)” value is reported as 0.351%. For `C=CC1=C(C(=O)O)N2C(=O)[C@@H](NC(=O)/C(=N\O)c3csc(N)n3)[C@H]2SC1` (stereo in doubt), the “activity (protection)” value was 0.487%. In the case of `O=S(=O)(c1ccc2nc(N3CCN(c4ccccc4)CC3)ccc2c1)N1CCCCC1`, the “activity (protection)” value is reported as 2.08%.
